The values that follow come from PubChem BioAssay (NCI).

Molecules are shown by their SMILES. Compounds without any hit were thinned out: in the full panel of roughly 83,000, 20% have a hit.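 How to read the values: 0–100, growth inhibition (40 = 60% inhibited); 0, no net growth; -100 to 0, cell death (-40 = 40% of starting cells died; -100 = all dead).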 A number with no mark means an inactive call. Active and inactive are the calls of the source. How the source made its calls: active means growth percent below 10; inactive means the rest.

The subject of this assay is HL-60(TB) leukemia. Briefly: NCI-60 one-dose screen, 48 h (100 = growth as untreated, 0 = no growth, -100 = all killed). To be noted: 10 µM unless noted.
On to `Cc1ccccc1NC(=O)c1sc2nc(C)c(C(C)O)cc2c1N` (centres undefined), for which the growth was -14.8% (active).
As for `COc1ccc(-c2nc(N=Nc3c(O)[nH]c4ccccc34)nc(N3CCOCC3)c2C#N)cc1`, the growth was 90.5%.
The figure for `COc1ccc(CN2C(=O)C(Cl)=C(Nc3cccc(C(F)(F)F)c3)C2=O)cc1` is 29%; for `C#CCOc1ccc2ncnc(Nc3cccc(NC(=O)CCl)c3)c2c1` it is 63.7%; for `C[C@@H]1CN(c2cnc(C(=O)Nc3cc(F)cc4cccnc34)cn2)C[C@H](C)N1` it is 82.4%.
The figure for `COc1cc(C2=NN(C(C)=O)C(c3ccc(N(C)C)cc3)C2)cc(OC)c1OC` (centres undefined) is 89.6%; for `N#C/C(=C\c1ccc(-c2cccc(Cl)c2)o1)C(=O)Nc1ncc(Cc2ccc(Cl)cc2)s1` it is 83.9%; for `O=C(/C=C/c1cc(-c2ccc3c(c2)OCO3)n[nH]1)c1ccc2c(c1)OCO2` it is 79.7%.
As to `Fc1cccc(F)c1C#Cc1ccc2cccnc2c1`, the growth is 74.6%.
As for `Cc1cc(NS(=O)(=O)c2ccccc2)c(OS(=O)(=O)c2ccccc2)cc1C`, the growth was 105%.
For the molecule `CNC(=O)c1[nH]cc(-c2ccc(OC)cc2)c1-c1cc(OC)c2c(c1OC)OCO2`, the growth was 96.4%.
In the case of `O=C(O)c1ccc(Nc2ncc3c(n2)-c2ccc(Cl)cc2C(c2c(F)cccc2F)=NC3)cc1`, the growth is 22.6%.
Take `O=c1nc(-c2ccccc2)c2cc(-c3ccc(N4CCOCC4)cc3)ccc2[nH]1`: the growth was 63.5%.
Next, `Cc1cc(=O)c2cc3nc(-c4cccnc4)oc3c(Br)c2o1`: 84.9%.
